Source: PubChem BioAssay
Compounds with a hit are over-represented: about 3% of the library has one in this group of screens.
Nrf2 ARE act: qHTS of Nrf2 Activators. 410,000 tested, 0.31% active. Potency, µM (top dose mostly 46.1 µM), for inactives: top-dose activation, usual class: activators. AREc32 ARE-luciferase reporter (MCF7-derived line), luminescence, 24 h; note: % of control where 0% means no effect; nearly all actives have a fitted effect of over 65% in size
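AREc32_Fluc, 1000 cells/well, OPTI-MEM + 5% FBS, o/n 37 deg C 5% CO2; 23 nL cpd by pin tool, 24 hr; Steady-Glo 30 min RT, luminescence.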
TrxR1 inh: qHTS Assay for Inhibitors of Mammalian Selenoprotein Thioredoxin Reductase 1 (TrxR1): qHTS. 390,000 tested, 1% active. Potency, µM (titrated, usually from 114 µM), for inactives: top-dose activity change, negative = inhibition, hits mostly inhibitors. recombinant rTrxR1, NADPH fluorescence consumption, selenite substrate. Thioredoxin reductase 1, cytoplasmic (Rattus norvegicus), O89049; note: % is set by controls: 0 for no effect and ±100 for the full control effect; nearly all actives have a fitted effect of over 65% in size
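Rat TrxR1 (90 nM in the dispensed reagent) was pre-reduced with 400 uM NADPH for 5 min at room temperature, then incubated with compound for 15 min. After 400 uM selenite was added, NADPH fluorescence (Ex 340/Em 450 nm) was followed for 8 min.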
A549 tox-1: Nrf2 qHTS screen for inhibitors: counterscreen for cytotoxicity | 390,000 tested, 0.16% active | A549 ARE-Fluc cells, CellTiter-Fluor viability, 18-24 h | Potency, µM (series often up to 46 µM), for the others: at the highest dose activity change, negative = cytotoxicity, actives largely listed as inhibitors; note: % is set by controls: 0 for no effect and ±100 for the full control effect
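Cytotoxicity counterscreen: CellTiter-Fluor fluorescence was measured in A549 ARE_Fluc cells after 18-24 h of compound exposure in a concentration series. The subsequent BugLite luminescent read reports ARE-luciferase activity.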
Nrf2 inh: Nrf2 qHTS screen for inhibitors; AID 504444, 2011; Potency, µM (titrated, usually from 46 µM), for the others: at the highest dose activity change, negative = inhibition, usual class: inhibitors; 360,000 tested, 2.1% active; A549 ARE-Fluc reporter, luciferase luminescence, 18-24 h; note: % is set by controls: 0 for no effect and ±100 for the full control effect; nearly all actives have a fitted effect of over 60% in size
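A549 ARE_Fluc cells (5000/well, 5% FBS OPTI-MEM) pre-incubated 2 h, then treated with compounds 18-24 h at 37C/5% CO2 in concentration-response. CellTiter-Fluor viability read first; BugLite luciferase luminescence after 15 min at room temperature gives Nrf2 activity.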
GALK inh: qHTS Assay for Inhibitors of Human Galactokinase (GALK) | Purified GALK, Kinase-Glo residual ATP luminescence | P51570 | Potency, µM (titrated, usually from 57.5 µM), for the others: top-dose activity change, negative = inhibition, most hits filed as inhibitors | AID 1868, 2009 | 270,000 tested, 0.007% active; note: % is set by controls: 0 for no effect and ±100 for the full control effect
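Galactose (100 uM) and ATP (35 uM) were turned over by 5 nM GALK for 1 h at RT. Kinase-Glo Plus then converted the remaining ATP into a luminescent signal.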
TrxR1 substrate: qHTS Assay for Substrates of Mammalian Selenoprotein Thioredoxin Reductase 1 (TrxR1): qHTS | Thioredoxin reductase 1, cytoplasmic (Rattus norvegicus), O89049 | purified TrxR1 substrate turnover, NADPH consumption readout | Potency, µM (top dose mostly 114 µM), inactives show top-dose activity change, negative = substrate turnover | 390,000 tested, 0.01% active | AID 588456, 2011; note: % is set by controls: 0 for no effect and ±100 for the full control effect; nearly all actives have a fitted effect of over 50% in size
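Rat TrxR1, dispensed at 90 nM, was prereduced with 400 uM NADPH (final) for 5 min at ~22 deg C, then incubated with compound 15 min before 400 uM selenite. A first-read NADPH fluorescence drop versus no-compound background flagged substrates.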
FLuc enzyme inh: Nrf2 qHTS screen for inhibitors: Purified Fluc Biochemical Counterscreen for Hit Validation | shares compounds with Nrf2 inh | AID 720522, 2013 | purified firefly luciferase, luminescence inhibition | Potency, µM (highest dose often 57.5 µM), for the others: at the top dose activity change, negative = inhibition, actives largely listed as inhibitors | 1,400 tested, 4% active; note: % is set by controls: 0 for no effect and ±100 for the full control effect; nearly all actives have a fitted effect of over 65% in size
Target sequence (P08659 whole entry, looked up): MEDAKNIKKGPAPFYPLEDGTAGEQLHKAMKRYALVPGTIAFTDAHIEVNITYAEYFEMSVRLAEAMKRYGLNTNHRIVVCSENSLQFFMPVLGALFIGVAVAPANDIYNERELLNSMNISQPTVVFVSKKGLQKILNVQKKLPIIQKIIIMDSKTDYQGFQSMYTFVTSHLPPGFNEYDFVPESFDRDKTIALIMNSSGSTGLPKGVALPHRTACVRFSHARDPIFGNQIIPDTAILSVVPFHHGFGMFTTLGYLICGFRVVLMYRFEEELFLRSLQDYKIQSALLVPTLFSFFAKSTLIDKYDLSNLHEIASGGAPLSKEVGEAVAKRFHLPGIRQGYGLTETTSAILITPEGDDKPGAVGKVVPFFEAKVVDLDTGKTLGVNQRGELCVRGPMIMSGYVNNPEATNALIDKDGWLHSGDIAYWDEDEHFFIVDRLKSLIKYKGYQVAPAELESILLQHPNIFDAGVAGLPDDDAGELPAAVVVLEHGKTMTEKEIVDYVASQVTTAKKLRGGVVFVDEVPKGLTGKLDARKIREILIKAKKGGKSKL
A549 tox-2: Nrf2 qHTS screen for inhibitors: A549 ARE-Fluc Cytotoxicity Counterscreen for Hit Validation. shares compounds with Nrf2 inh. Potency, µM (highest dose often 46.1 µM), for the others: top-dose activity change, negative = cytotoxicity, usual class: inhibitors. 1,400 tested, 2% active. A549 ARE-Fluc cells, cytotoxicity counterscreen;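 note: cells exposed to compounds for 18 to 24 hours; % is set by controls: 0 for no effect and ±100 for the full control effect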
Nrf2 ARE inh: Nrf2 qHTS screen for inhibitors: Nrf2 A549 ARE-Fluc Confirmation Assay for Hit Validation. A549 ARE-firefly luciferase reporter, luminescence. 1,400 tested, 74% active. AID 720524, 2013. Potency, µM (doses to about 46.1 µM), for inactives: at the top dose activity change, negative = inhibition, hits mostly inhibitors. shares compounds with Nrf2 inh; note: % is set by controls: 0 for no effect and ±100 for the full control effect; nearly all actives have a fitted effect of over 65% in size
Active calls of the source: *; ? = inconclusive; . = no result given; [ ] = dose if it differs, or a comment. Calls come from the whole dose curve; as a rule, active = well fitted curve in the direction sought with a large enough effect; inconclusive = small, poorly fitted or top-dose-only effect, or another doubt; inactive = no such curve, though single readings can be large; an effect the other way counts as inactive or inconclusive. Potency is the fitted concentration of half-maximal effect.

SMILES	Nrf2 ARE act	TrxR1 inh	A549 tox-1	Nrf2 inh	GALK inh	TrxR1 substrate	FLuc enzyme inh	A549 tox-2	Nrf2 ARE inh
O=[N+]([O-])c1ccc2c(c1)S(=O)(=O)C=C2	.	2.1µM*	.	.	.	19%[57.1 µM]	.	.	.
COc1cccc(NC(=O)C2CCN(S(=O)(=O)c3ccc4c(c3)NC(=O)C(C)S4)CC2)c1 (configuration not stated)	4%	8%	-7%	?	-2%	-1%	.	.	.
CCc1ccc(-n2nc(C)c3c(C)cc(=O)n(CC(=O)N(CC)Cc4ccccc4)c32)cc1	4%	-5%[57.1 µM]	1%	10%	.	-9%[57.1 µM]	.	.	.
CC1CCN(C(=O)C2CCCN(S(=O)(=O)c3cccc4nsnc34)C2)CC1 (configuration not stated)	0%	8%	-1%	-24%	1%	-5%	.	.	.
O=C(CCCN1C(=O)/C(=C/c2ccccc2Cl)SC1=S)NNC(=O)c1ccc(Cl)cc1Cl	-2%	17%	0%	6.5µM*	0%	3%	-12%	-19%	7.3µM*
CCCN(CCC)S(=O)(=O)c1ccc(C(=O)Nc2nnc(-c3cccc(OC)c3)o2)cc1	-1%[9.22 µM]	3%	?	6.5µM*	.	4%	2%	?	4.6µM*
CCOc1ccc(S(=O)(=O)N(C(C)=O)c2ccc3oc(C)c(C(=O)OC)c3c2)cc1	-2%	8%	-12%	2.1µM*	.	4%	0%	-20%	23µM*
O=C1CC(N2CCN(c3ccccn3)CC2)C(=O)N1c1ccc(F)cc1 (configuration not stated)	-1%	28%[57.1 µM]	2%	20%	0%	5%[57.1 µM]	.	.	.
CC(C)(C)n1ncc2c(=O)n(Cc3c(F)ccc(F)c3Cl)cnc21	.	9%	.	.	.	2%	.	.	.
O=[S+]1([O-])N=C(Oc2cccnc2)c2ccccc21	.	.	-2%	11%	.	.	.	.	.
CCOc1ccc(S(=O)(=O)n2c(C)nc3ccccc32)cc1	0%	17%	-10%	-30%	-2%	5%	.	.	.
CCC(=O)Nc1sc2c(c1C(=O)Nc1cccc(C)c1)CCCC2	3%	7%[57.1 µM]	3%	.	.	0%[57.1 µM]	.	.	.
CC(=O)O[C@@H]1[C@@H](O)CN[C@@H]1Cc1ccccc1	.	40µM*	?	0.23µM*	.	-8%	3%	?	0.33µM*
COc1ccc(C)cc1NC(=O)CCS(=O)(=O)c1ccc2c(c1)CC(=O)N2C	-1%	12%[57.1 µM]	2%	22%	.	2%[57.1 µM]	.	.	.
